Measurements: the supplement of paper PMC6555819

Key:
Test in all cases: PBM binding z-score (relative to random genomic background probes); higher = stronger binding; sequences stand for … in GC…GCGATTGACAGCGTAGAATGAAGG
[1] = system: RARb homodimer (NR concentration 270 nM)
In short: (§1)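 Ligand-free nuclear receptor dimers were bound for 1 h to custom Agilent 4×180K protein-binding microarrays. Detection used antibodies against each partner (one per run). Binding z-scores rest on regression-normalized fluorescence, with random background probes as the reference.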

[2] = system: RARg:RXRa (NR concentration 270 nM, RXRa partner concentration 90 nM)
In short: as §1

[3] = system: RARg homodimer (NR concentration 270 nM)
In short: as §1

[4] = system: RXRa DBDmut IVT, anti-RXR (DBD mutation: RXRa K156A/R161A, NR concentration 90 nM)
In short: as §1

[5] = system: RXRa homodimer (NR concentration 180 nM)
In short: as §1

[6] = system: THRa:RXRa (NR concentration 90 nM, RXRa partner concentration 90 nM)
In short: as §1

[7] = system: THRa homodimer (NR concentration 90 nM)
In short: as §1

[8] = system: VDR homodimer (NR concentration 270 nM)
In short: as §1

| Sequence | PBM binding z-score [1] | PBM binding z-score [2] | PBM binding z-score [3] | PBM binding z-score [4] | PBM binding z-score [5] | PBM binding z-score [6] | PBM binding z-score [7] | PBM binding z-score [8] |
| --- | --- | --- | --- | --- | --- | --- | --- | --- |
| CGGCAAAGTTCAACTAAGGTAACGTAAAGCACGC | 4 | 5.78 | 6.69 | 4.36 | 5.14 | 5.16 | 1.33 | 3.51 |
| TCTCGGAGGACACGAAGTTCAGAGCTTTCCAGAG | 2.07 | 1.17 | 2.04 | 1.08 | 0.47 | 1.72 | 0.372 | 2.38 |
| TAACCTAGGTCATTCAGGGGCCAGTATAGAAAGC | 3.95 | 6.73 | 5.25 | 2.62 | 3.87 | 3.83 | 1.26 | 2.58 |
| AGTCAAAGATCACTAGGTAACGTAAGATTCAGCT | -0.307 | 0.422 | 0.489 | -0.0538 | 0.356 | 0.378 | -0.116 | -0.051 |
| CTACCAAGGTGAAAAAGGTCGTTGATTACTATTC | 2.39 | 2.01 | 1.33 | 1.01 | 2.21 | 2.42 | 0.518 | 1.4 |
| CAAACTAGGTCCAAGGTCAAAGTCGAGCCAACCA | 3.79 | 3.98 | 3.24 | 2.47 | 4.04 | 3.64 | 2.62 | 3.42 |
| GATGCAGGGTCAAGGCCAGAGTACGCGTATTGAT | 3.44 | 5.2 | 4.79 | 1.98 | 5.72 | 3.46 | 0.878 | 1.78 |
